# Laboratory results from the supplement of paper PMC11402862.
# Test system: PPARalpha LBD (GAL4 fusion)
# Assay: luciferase reporter transactivation, fold of solvent control; higher = stronger receptor activation
# Settings: HEK293T, exposure time: 24 h
# Description: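 HEK293T cells were transiently transfected with a GAL4-DBD fused to the ligand-binding domain of a human nuclear receptor (PPARα, PPARγ, PPARδ, FXR, LXRα, PXR, RARα or CAR), the GAL4-(UAS)5-TK firefly luciferase reporter and a Renilla luciferase normalisation plasmid. Cells were exposed to compound for 24 h in 0.5% DMSO. Firefly/Renilla luciferase was expressed as fold of the solvent control (=1). Values are the mean of 2-3 biological replicates; receptor agonists were used as positive controls.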
structure (smiles),measurement,setting,value
O=C(O)C(F)(F)C(F)(F)F [perfluoropropanoic acid],luciferase reporter transactivation,concentration: 1 µM,1.08
same,luciferase reporter transactivation,concentration: 5 µM,1.01
same,luciferase reporter transactivation,concentration: 10 µM,1.07
same,luciferase reporter transactivation,concentration: 25 µM,1.03
same,luciferase reporter transactivation,concentration: 50 µM,1.12
same,luciferase reporter transactivation,concentration: 100 µM,1.78
same,luciferase reporter transactivation,concentration: 250 µM,1.42
same,luciferase reporter transactivation,concentration: 500 µM,1.98
NS(=O)(=O)C(F)(F)C(F)(F)C(F)(F)C(F)(F)C(F)(F)C(F)(F)C(F)(F)C(F)(F)F [perfluorooctane sulfonamide],luciferase reporter transactivation,concentration: 1 µM,0.788
same,luciferase reporter transactivation,concentration: 2.5 µM,0.548
same,luciferase reporter transactivation,concentration: 5 µM,0.904
same,luciferase reporter transactivation,concentration: 10 µM,0.796
same,luciferase reporter transactivation,concentration: 100 µM,1.2
